Screens: PubChem, National Center for Advancing Translational Sciences (NCATS)
The full list was thinned out, with hits kept by preference.
VACV Venus inh = qHTS for Stage-Specific Inhibitors of Vaccinia Orthopoxvirus: Venus Reporter Primary qHTS; Vaccinia virus Venus reporter expression, fluorescence; Potency, µM (titrated, usually from 36.5 µM), inactives show at the highest dose activity change, negative = inhibition, most hits filed as inhibitors; 0.46% of 330,000 active; AID 720580, 2013; calls by dose curve; tested in A549 cells; note: potency is the fitted concentration of half-maximal effect; % is set by controls: 0 for no effect and ±100 for the full control effect; nearly all actives have a fitted effect of over 30% in size
MARV entry inh = qHTS for inhibitors of binding or entry into cells for Marburg Virus; Marburg virus pseudotyped entry inhibition, cell reporter; Potency, µM (highest dose often 37.8 µM), for the others: top-dose activity change, negative = inhibition, usual class: inhibitors; 1.8% of 300,000 active; calls by dose curve; tested in HEK293 cells; note: potency is the fitted concentration of half-maximal effect; % is set by controls: 0 for no effect and ±100 for the full control effect
VACV mCherry inh = qHTS for Stage-Specific Inhibitors of Vaccinia Orthopoxvirus: mCherry Reporter Primary qHTS | Potency, µM (doses to about 36.5 µM), for the others: at the highest dose activity change, negative = inhibition, usual class: inhibitors | Vaccinia virus mCherry reporter infection, fluorescence | AID 720579, 2013 | 0.63% of 310,000 active; calls by dose curve; tested in A549 cells; note: potency is the fitted concentration of half-maximal effect; % is set by controls: 0 for no effect and ±100 for the full control effect; nearly all actives have a fitted effect of over 35% in size
Lassa entry inh = qHTS for Inhibitors of binding or entry into cells for Lassa Virus | Lassa virus pseudotype entry inhibition, cell reporter | Potency, µM (titrated, usually from 37.9 µM), without a hit: at the highest dose activity change, negative = inhibition, actives largely listed as inhibitors | 1.2% of 300,000 active; calls by dose curve; tested in HEK293 cells; note: potency is the fitted concentration of half-maximal effect; % is set by controls: 0 for no effect and ±100 for the full control effect; nearly all actives have a fitted effect of over 50% in size
Shiga inhibitor = A qHTS for Small Molecule Inhibitors of Shiga Toxin; Vero cells, Shiga toxin protein synthesis inhibition reporter; inhibition, % at 38.7 µM; 9.2% of 290,000 active; in the data active = inhibition mostly above about 28%, no sharp cut-off; inactive = mostly below about 43%; note: 0% is about no effect
CHX counter = Cycloheximide Counterscreen for Small Molecule Inhibitors of Shiga Toxin; cell reporter, cycloheximide protein synthesis inhibition counterscreen; max response, %; 12% of 300,000 active; in the data active = max response mostly above about 13%, no sharp cut-off; inactive = mostly below about 14%; note: read at 38.3 µM for the half of the compounds with a filed dose; 0% is about no effect
* = called active by the depositor; i = inactive; ? = inconclusive; · = no result shown; [ ] = dose if it differs, or a comment.

SMILES	VACV Venus inh	MARV entry inh	VACV mCherry inh	Lassa entry inh	Shiga inhibitor	CHX counter
c1ccc(-c2cncnc2)nc1	-18%	·	i	·	·	·
CCCCCCC[n+]1ccc(/C=C/c2c(C)[nH]c3ccccc23)cc1	256%	·	28µM*	·	·	·
O=C1Nc2ccccc2C(=O)N(C2CCCC2)C1C(=O)NC1CC1 (stereo not drawn)	-5%	·	-2%	·	·	·
O=C(Nc1nc2ccccc2[nH]1)c1ccc(S(=O)(=O)N2CCOCC2)cc1	·	·	·	·	22	6
O=C(Nc1ccc(F)cc1)c1cc2cc(Cl)ccc2[nH]1	-11%	·	i	·	32*	16*
COc1ccc(OC)c(-c2c3cc(O)c(=O)cc-3oc3cc(O)c(O)cc23)c1	i	21µM*	i	?	-3	-5
Cc1n[nH]c(=S)n1/N=C/c1ccccc1	-6%	?	-16%	2%	22	-4
Nc1cc2sc(-c3ccc(C(=O)O)cc3)nc2cc1Cl	2%	13µM*	-4%	13µM*	31*	26*
Cc1ccc(NC(=S)N2CCC(c3ccc(C)cc3)C2)cc1 (stereo not drawn)	·	·	·	·	98*	46*
N#C/C(=C\c1cccnc1)c1ccc(Br)cc1	-25%	·	i	·	44	47*
Cc1cccc(OCc2nnc(SCC(=O)Nc3nccs3)o2)c1	·	·	·	·	14	13
CN1C(=O)S/C(=C\c2ccc(-n3cncn3)cc2)C1=O	·	·	·	·	10	9
O=C(OC1CCc2ccccc2C1=O)c1ccccc1O (stereo not drawn)	-7%	?	-19%	17%	90*	41*
Cc1c(C(=O)NCCc2cccnc2)cnn1-c1ncc2c(n1)-c1ccccc1CC2	-25%	·	?	·	·	·
O=C(NCc1ccc2c(c1)OCO2)c1cnc2n(c1=O)CCS2	-9%	·	-9%	·	-18	-5
CC(=O)Nc1ccccc1C(=O)OCc1ccccc1F	-8%	12%[46.1 µM]	2%	-12%[46.1 µM]	61	29*
Cc1c(C(=O)NCc2ccccn2)sc2nc(-c3ccccc3)cn12	-7%	·	i	·	20*	29*
CCOC(=O)C1=C(C)C/C(=N\NC(=O)c2ccccc2O)CC1	-2%	·	?	·	38	23*
CC(C)C(=O)c1cn(Cc2ccccc2C#N)c2ccccc12	-5%	?	·	-23%	-14	-4
COC(=O)COc1ccc(C(=O)OC)cc1	-11%	?	-9%	-15%	-8	-3
C[C@]12c3[nH]c4ccc(Cl)cc4c3CCN1C(=O)[C@@H](CC(=O)NCc1cccc(C(F)(F)F)c1)C[C@@H]2C(=O)N1CCOCC1	?	·	-18%	·	·	·
Cn1c(C(=O)N2COCC2(C)C)cc2c(=O)n3ccccc3nc21	-7%	10%	-7%	13%	75*	35*
CCC(=O)N1CCc2cc(Br)cc(S(=O)(=O)CCC(=O)NCc3ccc(C)cc3)c21	-12%	?	-10%	-26%[46.1 µM]	·	·
S=C(Nc1ccc(Nc2ccccc2)cc1)Nc1ccccn1	-29%	?	?	?	100*	37*
Cc1ccc2onc(CNC(=O)NCc3cccc(Cl)c3)c2c1	-12%	·	0%	17%[46.1 µM]	·	·
SMILES	VACV Venus inh	MARV entry inh	VACV mCherry inh	Lassa entry inh	Shiga inhibitor	CHX counter
O=C(Nc1cccc(O)c1)C(=O)Nc1ccccn1	-14%	?	?	?	27	16*
OCCNc1ncnc2c1ncn2[C@H]1CN(Cc2ccncc2)C[C@@H](CO)O1	-9%	·	i	·	·	·
COCCn1c(C)cc(O)c(C(c2ccc(C)cc2)N2CCCCC2)c1=O (stereo not drawn)	-8%	·	-13%	-21%[46.1 µM]	·	·
CCCNC(=S)N1CCN(c2nc(-c3ccc(C)cc3)cs2)CC1	-30%	?	-13%	-11%	-2	13*
COc1ccc(Cn2c(O)c(/C=N/NC(=O)c3ccccc3)c(=O)[nH]c2=O)cc1	·	·	·	·	75*	37*
Cc1cccc(NC(=O)COc2ccc(Br)cc2/C=N/O)c1	-16%	?	i	?	121*	75*
c1coc(-c2nnc3sc(-c4cccs4)nn23)c1	·	8%	·	-1%	45	14*
Cn1nc(C(=O)NCCc2ccc3c(c2)OCCO3)c2ccccc2c1=O	-1%	-9%	-5%	1%	·	·
O=C(CSc1ncnc2c1oc1ccccc12)NCc1ccco1	-29%	-5%	-18%	0%	51*	30*
CCOC(=O)C1(Cc2cccc(Cl)c2)CCCN(C(=O)c2ccc(COC)s2)C1 (stereo not drawn)	-12%	-13%	i	?	23	20*
O=C(NCc1ccc(Cl)cc1)c1noc2c1CCCCC2	-14%	?	-4%	-19%[14.3 µM]	47*	32*
CC(=O)c1ccc(N2CCN(C(=S)Nc3ccccc3C(F)(F)F)CC2)cc1	?	?	?	?	-4	2
Nc1nc2c(s1)CCc1ccccc1-2	·	·	·	·	38*	21*
NC(Cc1ccc(F)cc1)c1csc(Nc2cnccn2)n1 (stereo not drawn)	11µM*	·	10µM*	·	·	·
COc1cccc2nc(-c3cccs3)nc(NN3C(=O)C=C(C)C3=O)c12	·	·	·	·	32	26
N#Cc1c(NC(=O)c2ccncc2)sc2c1CCC2	·	7%	·	-3%	47*	17*
Cn1nnc2c[n+](CC(=O)c3ccc4ccccc4c3)cc(Br)c21	?	11µM*	?	?	29	15*
Cc1cc(/C=C2\C(=N)N3N=CSC3=NC2=O)c(C)n1Cc1ccccc1	3%	?	i	-22%	52	14*
COc1ccc(-n2c(=O)c3c4c(sc3n(Cc3cc(C)ccc3C)c2=O)CN(C(C)=O)CC4)c(OC)c1	-19%	?	?	·	·	·
O=C(COCc1cc(-c2ccco2)on1)Nc1cccc(Cl)c1Cl	-14%	·	i	27%[46.1 µM]	·	·
COc1ccc(N2CCN(Cc3nc4c(c(=O)[nH]c(=O)n4C)n3Cc3ccccc3C)CC2)cc1	0%	1%[46.1 µM]	-2%	6%[46.1 µM]	·	·
Cc1ccc(-c2nnc(SCc3ccccc3)o2)cc1	-6%[7.34 µM]	·	-10%[7.34 µM]	25%[46.1 µM]	·	·
c1ccc(-c2nnc(-c3ccccn3)s2)nc1	-2%	1.1µM*	0%	?	54*	59*
Cc1cccc(-c2nc(Cn3c(SCc4cccc(C(F)(F)F)c4)nc4ccncc43)c(C)o2)c1	?	-7%[46.1 µM]	?	-20%[46.1 µM]	·	·
O=C(CS(=O)(=O)c1cccc2nsnc12)NCc1ccccc1	7%	·	-3%	0%[46.1 µM]	·	·
CCc1nnc2c3cnn(-c4ccccc4)c3ncn12	-2%	4%	?	?	67*	28*
CCOc1ccc(S(=O)(=O)NC(C)(C)C)cc1-c1nc2c(C(C)(C)C)nn(C)c2c(=O)[nH]1	?	?	?	21µM*	2	-2
